CSC inhib: blocks cancer stem cells | cancer stem cell-like cells viability, luminescence | inhibition, % at 7.5 µM | 300,000 tested, 1.1% active | AID 2717; in the data active = inhibition above about 75%; inconclusive = no clear call, values can overlap the other calls; tested in HMLE shEcad cells
A1 inh: inhibitors of the anti-apoptotic protein A1, read as caspase activation; MEF A1-2A-BIM cells, Caspase-Glo 3/7 luminescence, 3 h; percent of clofoctol response, vehicle zero; caspase activation, % (test concentration not listed); 330,000 tested, 0.066% active;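 active = over half of replicate activation scores above 10%, or exactly half above 10 with the replicate mean above 10; inconclusive = replicate mean below 10 yet half the replicates above 10; inactive = over half of replicates below 10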
Beta cell apopt: blocks beta cell apoptosis; 300,000 tested, 0.8% active; protection from apoptosis, % (no concentration beside the values); AID 435005; INS-1E cytokine-induced death, ATP luminescence, 48 h; percent of positive-control rescue, neutral wells zero;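 active = Every replicate reaches about 75%, or at least half do and their mean reaches it too, limit read from the data; inconclusive = At least half of replicates reach the limit but their mean does not; inactive = Under half of replicates reach the limit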;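 also: higher means more ATP so stronger rescue from cytokine killing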
Mdm2 MdmX PPI: human Mdm2/MdmX binding inhibition | SaOS-2 split-luciferase Mdm2/MdmX complementation, luminescence | inhibition, % at 8 µM | 330,000 tested, 3% active | O15151+Q00987;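 active = inhibition of at least 50% at 8 µM in the primary screen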
aSyn UTR inh: 5' untranslated region of α-synuclein, MLPCN primary screen; alpha-synuclein 5'UTR reporter, inhibitor activity; AID 1813; 300,000 tested, 0.82% active; inhibition, % (tested at 7.5 µM); in the data active = inhibition above about 60%; inconclusive = no clear call, values can overlap the other calls;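 also: H4 neuroglioblastoma cells stably carrying SNCA 5'UTR luciferase fusion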
Mdm2 MdmX conf: confirmation of human Mdm2/MdmX interaction inhibitors; shares compounds with Mdm2 MdmX PPI; Mdm2-MdmX binding, luminescent assay; AID 489028; 10,000 tested, 55% active; inhibition, % at 8 µM; in the data active = inhibition above about 40%
Full FLuc ctr: inhibits full-length luciferase, flagging false Mdm2/MdmX hits; SaOS-2 full-length luciferase counterscreen, luminescence; 6,200 tested, 77% active; inhibition, % at 8 µM; shares compounds with Mdm2 MdmX PPI;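 active = mean inhibition at 8 µM reaching about 37%, which flags the compound as non-specific, limit read from the data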;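 also: p53-null SaOS-2 cells with luciferase driven by a doxycycline-inducible promoter; compound on cells about two nights before reading with doxycycline added after day one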
Numbers stand for hits; i = inactive; ? = inconclusive; nt = no result given; + = active, no number. In the library only some 4.1% were active in any assay of this set; here they are far more common.

SMILES	CSC inhib	A1 inh	Beta cell apopt	Mdm2 MdmX PPI	aSyn UTR inh	Mdm2 MdmX conf	Full FLuc ctr
CN(C)C=Nc1ncc2c([nH]c3ccccc32)c1C#N	nt	i	i	72.4	i	81.8	i
CSc1nc(N(C)NC(=O)c2ccccc2)c2ccccc2n1	nt	i	i	55.9	i	52.5	69.2
CSc1nc(N)c(NC(=O)c2ccc(Br)o2)c(=O)[nH]1	i	i	i	i	i	nt	nt
CN(C(=O)CN1C(=O)C2C3CC(C(Br)C3Br)C2C1=O)C1CCCCC1 (stereo not given)	i	i	nt	i	i	nt	nt
CC(C)c1nnc(NC(=O)CCS(=O)(=O)c2nc(-c3cccs3)cc(C(F)(F)F)n2)s1	i	i	i	95	i	44	63
CC1CCC(NC(=O)CSc2nnc(-c3cccnc3)o2)CC1 (stereo not given)	nt	i	i	i	nt	nt	nt
CCCCn1c(N)c(N(CCC)C(=O)C2CCCC2)c(=O)[nH]c1=O	nt	nt	nt	i	nt	nt	nt
COc1cc2c(cc1OC)CN(C(=O)/C=C/c1cccs1)CC2	i	i	i	65	i	62	59
COc1cc(OC)c2c(C)cc(=O)oc2c1C(CCN1CCOCC1)c1ccc2c(c1)OCO2 (stereo not given)	i	i	i	i	i	nt	nt
COc1ccc(-c2oc3ccccc3c2C#Cc2cncn2C)cc1	103.4	i	i	72.4	nt	60.8	44.2
COc1ccc(S(=O)(=O)N2c3ccccc3OCC2C)cc1 (stereo not given)	i	i	i	i	i	nt	nt
CC(NCc1ccc([N+](=O)[O-])cc1)C1COc2ccccc2O1 (stereo not given)	i	i	i	i	i	nt	nt
COc1cccc(CC(=O)OCC(=O)N(C)CC(=O)Nc2ccc(F)cc2)c1	nt	i	i	i	i	nt	nt
COc1ccc2nc(NC(=O)C3CCN(S(=O)(=O)c4cccs4)CC3)sc2c1	i	i	i	52.3	i	i	nt
COc1cc(NC(=O)c2cc(OC)c(OC)c(OC)c2)cc(-n2cnnn2)c1	i	i	i	i	i	nt	nt
CCOC(=O)c1ccc(NS(=O)(=O)c2c(C)[nH]c(C)c2C(=O)N2CCCCC2)cc1	i	i	nt	i	i	nt	nt
COc1ccccc1NCC(=O)N/N=C/c1c(O)ccc2ccccc12	i	i	77	87	i	77	i
Cc1ccccc1CCNC(=O)c1ccc(Cl)c(S(=O)(=O)N2CC(C)OC(C)C2)c1 (stereo not given)	nt	i	i	i	nt	nt	nt
COc1cccc(-c2nn(-c3ccc(C)cc3)cc2C(=O)N2CCc3cc(OC)c(OC)cc3C2)c1	i	i	i	58	i	67	86
O=C(Nc1ccc(OC(F)(F)F)cc1)Nc1cccc([N+](=O)[O-])c1	nt	i	102	95	i	90	i
CC(C)c1nc(SCC(=O)N2CCCc3ccccc32)c2c(=O)n(C)c(=O)n(C)c2n1	i	i	i	55.2	i	46.9	51.4
Cc1cc(C(=O)CSc2nnc(-c3ccc(F)cc3)o2)c(C)n1CC1COc2ccccc2O1 (stereo not given)	i	i	i	62	i	i	nt
O=C(Cc1ccc(S(=O)(=O)N2CCOCC2)s1)Nc1cc(C(F)(F)F)ccc1N1CCCC1	i	i	i	i	i	nt	nt
CC1CCc2c(sc(NC(=O)CCc3nc4ccccc4c(=O)[nH]3)c2C#N)C1 (stereo not given)	i	i	i	72	nt	71	60
CCCOc1ccc(C(=O)Nc2ccc(NC(=O)c3cccs3)cc2)cc1	nt	i	i	i	i	nt	nt
SMILES	CSC inhib	A1 inh	Beta cell apopt	Mdm2 MdmX PPI	aSyn UTR inh	Mdm2 MdmX conf	Full FLuc ctr
O=C(Nc1ccc2nc3n(c(=O)c2c1)CCCCC3)c1c(F)ccc([N+](=O)[O-])c1F	116	i	105	96	85	100	52
COc1ccc2nc(NC(=O)C3CCCN(S(=O)(=O)c4cccs4)C3)sc2c1 (stereo not given)	nt	i	i	i	i	nt	nt
C=CCNc1nc(NCc2ccccc2)c(C#N)c2c1CN(C)CC2	i	i	i	74	i	52	61
Cc1ccc(/C(N)=N/OC(=O)c2ccc(C)cc2Cl)cc1	i	i	i	74	i	77	+
COc1ccccc1CN(C)C(=O)c1cc(-c2cc(OC)c(OC)c(OC)c2)nc2ccccc12	i	i	i	78	i	77	50
Cc1onc(-c2ccccc2Cl)c1C(=O)N1CCC(C)CC1	nt	i	i	i	i	nt	nt
COc1cc(OC)cc(-c2c(-c3cccs3)c3cc(-c4ccc5c(c4)OCO5)ccc3n2C)c1	i	i	i	i	nt	nt	nt
COc1ccc(NC(=O)c2cc3ccccc3cc2OC)cc1	i	i	i	i	i	nt	nt
CC[C@]12c3[nH]c4cc(CCC(=O)N(C)C)ccc4c3CCN1C(=O)[C@@H](CC(=O)NCC13CC4CC(CC(C4)C1)C3)C[C@@H]2C(=O)N1CCN(C(=O)c2ccco2)CC1	nt	nt	nt	50	nt	i	nt
C[C@H](NC(=O)[C@@H]1Cc2ccccc2CN1C(=O)OC(C)(C)C)C(=O)NCc1ccco1	i	i	i	i	i	nt	nt
CCOc1ccccc1Nc1cc2n(c(=O)n1)CCc1cc(OC)c(OC)cc1-2	i	i	i	i	i	nt	nt
N#C/C(=N\Nc1ccccc1Cl)C(=O)c1ccccc1	i	i	nt	i	i	nt	nt
Cc1cccc(OCC(=O)Nc2ccccc2N2CCN(C(=O)C(C)C)CC2)c1C	i	i	i	100.3	i	i	nt
CCN(CC)S(=O)(=O)c1ccc(C(=O)Nc2nnc(COC)o2)cc1	i	i	i	i	i	nt	nt
CC(Cc1ccccc1)NC(=O)CN1C(=O)c2ccccc2S1(=O)=O (stereo not given)	i	i	nt	i	i	nt	nt
N#Cc1sc2nccc(Nc3ccccc3)c2c1N	i	i	i	92	i	78	49
Nc1nc(Cl)nc2c1ncn2[C@H]1C[C@H](O)[C@@H](CO)O1	76	?	i	87	84	74	i
CCCCCn1c(=O)[nH]c2cc(C(=O)NC3CCN(Cc4ccccc4)CC3)ccc2c1=O	i	i	i	92	i	i	nt
O=C(O)c1ccc(Cl)c(NCc2cccs2)c1	i	i	i	i	i	nt	nt
COC(=O)[C@@]1(Cc2ccccc2)[C@H]2C(=O)N(Cc3ccccc3)C(=O)[C@H]2[C@H]2CN=C(SCc3ccc(Cl)cc3)N21	nt	nt	nt	99	nt	99	53
Cc1ccccc1-n1nnnc1SCC(=O)NNC(=O)c1ccc(NC(=O)CC#N)cc1	nt	i	i	i	nt	nt	nt
Clc1ccc2c(c1)C(N1CCNCC1)Cc1ccccc1S2 (stereo not given)	i	i	i	100.8	i	100.1	39.2
Cc1ccc(Cl)cc1N1CCN(C(=O)Cc2csc(Nc3nc(=S)[nH]c4ccccc34)n2)CC1	i	i	i	55	i	i	nt
O=C(c1ccc2oc(CCc3ccccc3)nc2c1)N1CC[C@H](O)C1	i	i	i	i	i	nt	nt
Cc1[nH]nc(-c2ccc(O)cc2O)c1Oc1ccccc1	i	i	i	i	i	nt	nt

Screening results as filed in PubChem.
